Bioassay records from PubChem BioAssay.
TRb SRC2 PPI: TRbeta-SRC2 interaction inhibition; 280,000 compounds, 0.065% hits; Potency, µM (top dose mostly 106 µM), usual class: inhibitors; TRbeta-SRC2 peptide binding, fluorescence polarization; receptor liganded with 1 µM T3; note: nearly all actives have a fitted effect of over 50% in size
Target sequence (P10828 whole entry, looked up): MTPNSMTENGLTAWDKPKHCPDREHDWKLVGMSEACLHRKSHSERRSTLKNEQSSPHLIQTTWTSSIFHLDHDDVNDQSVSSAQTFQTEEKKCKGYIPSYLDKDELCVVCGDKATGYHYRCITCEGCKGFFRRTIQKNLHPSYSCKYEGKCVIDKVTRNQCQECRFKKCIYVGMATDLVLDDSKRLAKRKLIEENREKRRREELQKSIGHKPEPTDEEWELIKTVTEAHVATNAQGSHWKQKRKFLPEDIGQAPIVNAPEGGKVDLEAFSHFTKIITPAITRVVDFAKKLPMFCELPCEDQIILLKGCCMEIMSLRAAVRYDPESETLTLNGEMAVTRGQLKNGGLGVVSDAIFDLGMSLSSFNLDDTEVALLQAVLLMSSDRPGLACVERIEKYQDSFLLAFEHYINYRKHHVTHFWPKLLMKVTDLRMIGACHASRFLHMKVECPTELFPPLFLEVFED
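Human TRb LBD (0.6 uM) plus Texas Red-labeled SRC2 peptide (20 nM), 1uM T3, 5% DMSO, 5 hr at ambient temperature. Decreased polarization (555/632 nm) flags inhibition; data normalized to free and bound peptide controls.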
Tau ThT inhib: blocks human tau fibril formation measured by thioflavin T. P10636. recombinant tau K18 P301L, heparin-induced fibrillization, ThT fluorescence. Potency, µM (top dose mostly 57.4 µM), usual class: inhibitors. 270,000 compounds, 2.1% hits. AID 1460; note: nearly all actives have a fitted effect of over 55% in size
Target sequence (P10636 561-689 P618L limits assumed): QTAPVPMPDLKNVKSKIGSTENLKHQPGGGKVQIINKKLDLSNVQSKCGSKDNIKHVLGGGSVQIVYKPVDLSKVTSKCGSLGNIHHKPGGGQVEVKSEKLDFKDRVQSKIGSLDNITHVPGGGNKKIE
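Heparin-induced fibrillization of the P301L-mutant K18 repeat-domain fragment of human tau was followed by ThT binding in quantitative high-throughput format.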
Tau fibril FP: blocks human tau fibril formation measured by polarization. P10636. K18 P301L tau heparin fibrillization, Alexa594 FP, 6 h. Potency, µM (series often up to 57.7 µM), most hits filed as inhibitors. 280,000 compounds, 0.39% hits; note: nearly all actives have a fitted effect of over 55% in size
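Quantitative HTS format: compounds meet 15 uM recombinant K18 P301L tau and Alexa 594-tau tracer in 100 mM sodium acetate pH 7; 20 uM heparin triggers fibrillization at 37 C over 6 hr; FP gives the signal.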
Tau fluor counter: counter-screen for tau fibril formation inhibitors; 280,000 compounds, 0.93% hits; Potency, µM (series often up to 57.7 µM); tau K18 P301L Alexa594 fluorescence, heparin fibrillization; note: nearly all actives have a fitted effect of over 55% in size
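Human tau K18 P301L (15 uM unlabeled, 0.24 uM Alexa 594-labeled) in 100 mM sodium acetate pH 7 with 20 uM heparin, 6 hr at 37 C. ThT 30 uM added, 1 hr ambient; Alexa 594 FP and total fluorescence read at 555/632 nm.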
TR SRC2 fluor cs: counter-screen for TRb-SRC2 inhibitors: fluorescence interference; TRb/SRC2 Texas Red total fluorescence interference; Potency, µM (top dose mostly 106 µM); 280,000 compounds, 0.29% hits; active = well fitted curve in either direction with a large enough effect; inconclusive = small, poorly fitted or top-dose-only effect
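Flags fluorescent or light-absorbing compounds by total fluorescence, S + 2P, at 555 nm excitation and 632 nm emission. Mixture: 20 nM Texas Red SRC2 peptide, 0.6 uM human TRb LBD, 1 uM T3, 5% DMSO; compound exposure 5 h at ambient temperature.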
Numbers stand for hits; [ ] = another dose, or the depositor's remark. Rows were chosen to be rich in hits. Some 3.1% of all compounds tested hit in one or more screens of this group. Unless noted, calls come from the whole dose curve; as a rule, active = well fitted curve in the direction sought with a large enough effect; inconclusive = small, poorly fitted or top-dose-only effect, or another doubt; inactive = no such curve, though single readings can be large; an effect the other way counts as inactive or inconclusive.

For C=CCC1(O)C=CCC2C3C4C(OC(C)(C)C)C2C1C34 (stereo unspecified) the results were TRb SRC2 PPI inactive[11.2 µM], Tau ThT inhib inactive[11.5 µM], Tau fibril FP inactive[11.6 µM], Tau fluor counter inactive[11.6 µM] and TR SRC2 fluor cs inactive[11.2 µM].
`Cc1ccc(N2C(=O)/C(=C\c3ccco3)SC2=S)cc1` gave TRb SRC2 PPI inactive, Tau ThT inhib inactive, Tau fibril FP inactive, Tau fluor counter inactive and TR SRC2 fluor cs inactive.
For Cc1ccc(C(=O)O[C@H](C(=O)O)[C@@H](OC(=O)c2ccc(C)cc2)C(=O)O)cc1 (tested in a mixture with another compound) the results were TRb SRC2 PPI inactive, Tau ThT inhib inactive, Tau fibril FP inactive, Tau fluor counter inactive and TR SRC2 fluor cs inactive.
CCN(CC)C(=O)c1ccc(Nc2nnc(-c3ccc(C)c(S(=O)(=O)NC)c3)c3ccccc23)cc1 was read as TRb SRC2 PPI inactive, Tau ThT inhib inactive, Tau fibril FP inactive, Tau fluor counter inactive and TR SRC2 fluor cs inactive.
For O=C(Nc1cccc(-c2csc(Nc3ccccc3)n2)c1)c1ccccc1 the results were TRb SRC2 PPI inactive, Tau ThT inhib inconclusive, Tau fibril FP inactive, Tau fluor counter 13µM[quencher] and TR SRC2 fluor cs inactive.
`O=C(Nc1cccc(Cl)c1)c1cc(-c2ccc3c(c2)OCCO3)on1` gave TRb SRC2 PPI inactive, Tau ThT inhib inconclusive, Tau fibril FP inconclusive, Tau fluor counter inactive and TR SRC2 fluor cs 10µM[quencher].
CCOc1ccc(NC(=S)NNc2ccnc3cc(Cl)ccc23)cc1 was read as TRb SRC2 PPI inactive, Tau ThT inhib 13µM, Tau fibril FP inactive, Tau fluor counter inconclusive and TR SRC2 fluor cs inactive.
`O=C(Nc1ccc(-c2csc(Nc3cccc(C(F)(F)F)c3)n2)cc1)c1cc([N+](=O)[O-])cc(C(F)(F)F)c1` gave TRb SRC2 PPI inactive, Tau ThT inhib inconclusive, Tau fibril FP inactive, Tau fluor counter 3.5µM[quencher] and TR SRC2 fluor cs inactive.
For CN1c2ccccc2N(C)C1(C)c1cccc2ccccc12 the results were TRb SRC2 PPI inactive, Tau ThT inhib 16µM, Tau fibril FP inconclusive, Tau fluor counter inactive and TR SRC2 fluor cs inactive.
For O=C1C(Cl)=C(NCCN2CCOCC2)C(=O)c2ncccc21 the results were TRb SRC2 PPI inconclusive, Tau ThT inhib 12.6µM, Tau fibril FP inconclusive, Tau fluor counter inconclusive and TR SRC2 fluor cs inactive.
CC(=O)NNc1nc(-c2ccc(C)cc2)cs1 was read as TRb SRC2 PPI inactive, Tau ThT inhib inconclusive, Tau fibril FP inactive, Tau fluor counter inactive and TR SRC2 fluor cs inactive.
Screening CCCCc1cc2c(cn1)=C(OC(=O)c1cccs1)C(C)(OC(=O)CC)C(=O)C=2 (stereo unspecified) returned TRb SRC2 PPI inactive[11.2 µM], Tau ThT inhib inactive[11.5 µM], Tau fibril FP inactive[11.6 µM], Tau fluor counter inactive[11.6 µM] and TR SRC2 fluor cs inactive[11.2 µM].
Screening CCCCOCCCNC(=S)Nc1ccc(S(=O)(=O)N2CCOCC2)cc1 returned TRb SRC2 PPI inactive, Tau ThT inhib inactive, Tau fibril FP inconclusive, Tau fluor counter inactive and TR SRC2 fluor cs inactive.
For CN=c1scc(C)n1/N=C/c1ccc(O)cc1 the results were TRb SRC2 PPI inactive, Tau ThT inhib inconclusive, Tau fibril FP inactive, Tau fluor counter inactive and TR SRC2 fluor cs inactive.
Screening Cc1c(C)c2c(cc(C)c3c(-c4ccc(Br)cc4)coc32)oc1=O returned TRb SRC2 PPI inactive, Tau ThT inhib inactive, Tau fibril FP inactive, Tau fluor counter inactive and TR SRC2 fluor cs inactive.
CC(=O)c1cccc(S(=O)(=O)NCCc2csc3nc(-c4ccc(F)cc4)nn23)c1 was read as TRb SRC2 PPI inactive, Tau ThT inhib inactive, Tau fibril FP inactive, Tau fluor counter inactive and TR SRC2 fluor cs inactive.
CCN(CC)c1ccc(/C=N/Nc2ccccc2)c(O)c1 was read as TRb SRC2 PPI inactive, Tau ThT inhib 25µM, Tau fibril FP inconclusive, Tau fluor counter inconclusive and TR SRC2 fluor cs inactive.
Nc1ccc(N=Nc2ccccc2)c2ccccc12 was read as TRb SRC2 PPI inactive, Tau ThT inhib 7.08µM, Tau fibril FP inconclusive, Tau fluor counter 12.6µM[quencher] and TR SRC2 fluor cs inactive.
Screening Cc1cccc(NC(=O)Cn2c(=O)n(Cc3ccc(C(=O)NCc4ccc5c(c4)OCO5)cc3)c(=O)c3ccccc32)c1 returned TRb SRC2 PPI inactive, Tau ThT inhib inactive, Tau fibril FP inconclusive, Tau fluor counter inactive and TR SRC2 fluor cs inactive.
CC(=O)N1C(=O)C2(C(C#N)=C(N)Oc3c2c(C)nn3-c2ccccc2)c2ccccc21 (stereo unspecified) was read as TRb SRC2 PPI inactive, Tau ThT inhib 28µM, Tau fibril FP inconclusive, Tau fluor counter inconclusive and TR SRC2 fluor cs inactive.
Screening CN(C)c1ccc(SC#N)cc1 returned TRb SRC2 PPI inactive, Tau ThT inhib 10µM, Tau fibril FP inconclusive, Tau fluor counter inconclusive and TR SRC2 fluor cs inactive.
Screening CC(C)C(=O)Nc1ccc(NC(=S)NC(=O)c2ccc([N+](=O)[O-])cc2)cc1 returned TRb SRC2 PPI inactive, Tau ThT inhib 7.08µM, Tau fibril FP inactive, Tau fluor counter inactive and TR SRC2 fluor cs inactive.
COc1ccc(Nc2cc(C(=O)NC3CCC(C)CC3)c3ccccc3n2)cc1OC (stereo unspecified) was read as TRb SRC2 PPI inactive, Tau ThT inhib inactive, Tau fibril FP inactive, Tau fluor counter inconclusive and TR SRC2 fluor cs inactive.
COc1ccc(NC(=S)NC(=O)c2csnn2)cc1 was read as TRb SRC2 PPI inactive, Tau ThT inhib inconclusive, Tau fibril FP inactive, Tau fluor counter inactive and TR SRC2 fluor cs inactive.
COc1cc(/C=C2\S/C(=N/S(=O)(=O)c3ccc(C)cc3)NC2=O)c([N+](=O)[O-])cc1OC was read as TRb SRC2 PPI inactive, Tau ThT inhib 14µM, Tau fibril FP inconclusive, Tau fluor counter inconclusive and TR SRC2 fluor cs inactive.
Screening COc1ccc2[nH]c3c(N4CCC(O)(c5cccc(C(F)(F)F)c5)CC4)ncnc3c2c1 returned TRb SRC2 PPI inactive, Tau ThT inhib inconclusive, Tau fibril FP inactive, Tau fluor counter 16µM[quencher] and TR SRC2 fluor cs inactive.
Screening CCc1ccc2oc(-c3ccc(OC)cc3)cc(=Nc3cccc(C(=O)O)c3)c2c1 returned TRb SRC2 PPI inactive, Tau ThT inhib inconclusive, Tau fibril FP inactive, Tau fluor counter inactive and TR SRC2 fluor cs inactive.
CCOc1cc(/C=C2\C(=O)N(Cc3ccco3)C(C)=C2C(=O)OC)ccc1O was read as TRb SRC2 PPI inactive, Tau ThT inhib 28µM, Tau fibril FP inconclusive, Tau fluor counter inconclusive and TR SRC2 fluor cs inactive.
CC(C)Sc1ncc(Cl)c(C(=O)Nc2c(C(=O)Nc3ccccc3)oc3ccccc23)n1 was read as TRb SRC2 PPI inactive, Tau ThT inhib inactive, Tau fibril FP inactive, Tau fluor counter inactive and TR SRC2 fluor cs inactive.
CCCn1c(C)cc(C(=O)COc2ccc(C)nc2[N+](=O)[O-])c1C was read as TRb SRC2 PPI inactive, Tau ThT inhib inactive, Tau fibril FP inactive, Tau fluor counter inactive and TR SRC2 fluor cs inactive.
